# Experimental data reported in PubChem BioAssay (Tox21).
# Values joined by “and” are separate entries in the source; they are usually repeats but may differ in a detail not shown here. Equal values may be shown once. Results filed as inconclusive are left out. A call without a number means that no potency is given here. Active and inactive are the calls of the source. Unless noted, calls come from the whole dose curve; as a rule, active = well fitted cell-killing curve with a large enough effect in the repeat runs; inconclusive = weak or mixed curves; inactive = no such curve, though single readings can be large or run the other way.
# System: not listed separately
# Experiment: qHTS assay to identify small molecule agonists of the peroxisome proliferator-activated receptor delta (PPARd) signaling pathway - cell viability counter screen (AID 743211); note: nearly all actives have a fitted effect of over 55% in size; note: potency is the fitted concentration of half-maximal effect
# Conditions: PPARd-bla HEK293H viability, CellTiter-Glo luminescence, 17 h; series mostly up to 62.6 µM
# In short: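 Tox21 library compounds, delivered in DMSO, were incubated 17 h with PPARd-bla HEK293H cells; cytotoxicity was taken from CellTiter-Glo luminescence read 30 min after reagent addition.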
row,SMILES,Potency
1,c1ccc2c(c1)[nH]c1cnccc12,inactive
2,ClC1=C(Cl)C2(Cl)C3C(Cl)C(Cl)CC3C1(Cl)C2(Cl)Cl (stereo not given),21.8 µM (active) and 24.5 µM (active)
3,Clc1ccc(C(c2ccccc2Cl)C(Cl)(Cl)Cl)cc1 (stereo not given),49.3 µM (active) and 28.7 µM (active)
4,[Cd+2].[Cl-].[Cl-],2.21 µM (active) and 1.38 µM (active)
5,Nc1ccc(Sc2ccc(N)cc2)cc1,inactive
6,CCC[CH2][Sn]([CH2]CCC)([CH2]CCC)[O]C(=O)c1ccccc1,0.616 µM (active)
7,C[C@]12CC[C@@H]3c4ccc(OC(=O)N(CCCl)CCCl)cc4CC[C@H]3[C@@H]1CC[C@@H]2O,inactive
8,CCCN(CCC)c1c([N+](=O)[O-])cc(S(N)(=O)=O)cc1[N+](=O)[O-],20.8 µM (active)
9,S=C=Nc1cccc2ccccc12,24.3 µM (active)
10,C=CC(=O)OCC(COC(=O)C=C)(COC(=O)C=C)COC(=O)C=C,6.92 µM (active)
11,CC(C)[C@H](C(=O)O[C@H](C#N)c1cccc(Oc2ccccc2)c1)c1ccc(Cl)cc1,inactive
12,CC(C)[C@H](C(=O)OC(C#N)c1cccc(Oc2ccccc2)c1)c1ccc(OC(F)F)cc1 (stereo not given in full),inactive
13,c1ccc(Nc2ccc3ccccc3c2)cc1,inactive
14,COc1cccc2c1C(=O)c1c(O)c3c(c(O)c1C2=O)C[C@@](O)(C(=O)CO)CC3OC1CC(N2CCOC(OC)C2)C(O)C(C)O1 (stereo not given in full),inactive
15,O=[N+]([O-])c1ccc2ccc3cccc4ccc1c2c34,inactive

# Target: Peroxisome proliferator-activated receptor delta (Homo sapiens) (UniProt Q03181)
# Sequence (Q03181 whole entry, looked up): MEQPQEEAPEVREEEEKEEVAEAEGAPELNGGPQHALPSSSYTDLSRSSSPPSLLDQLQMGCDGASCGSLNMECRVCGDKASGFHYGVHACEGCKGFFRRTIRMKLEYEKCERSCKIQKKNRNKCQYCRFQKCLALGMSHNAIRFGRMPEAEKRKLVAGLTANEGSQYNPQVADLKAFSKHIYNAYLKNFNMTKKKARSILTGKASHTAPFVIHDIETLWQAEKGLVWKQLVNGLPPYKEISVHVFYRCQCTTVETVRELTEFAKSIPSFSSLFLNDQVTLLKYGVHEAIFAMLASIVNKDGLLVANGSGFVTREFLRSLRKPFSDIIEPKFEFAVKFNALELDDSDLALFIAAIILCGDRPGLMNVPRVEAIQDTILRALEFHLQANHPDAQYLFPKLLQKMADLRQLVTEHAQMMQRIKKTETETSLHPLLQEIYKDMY
# Experiment: qHTS assay to identify small molecule agonists of the peroxisome proliferator-activated receptor delta (PPARd) signaling pathway (AID 743212; calls by dose curve;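 note: HEK293H cells with PPARd UAS beta-lactamase reporter GeneBLAzer system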)
# Conditions: HEK293H PPARd-UAS-bla, beta-lactamase FRET ratio, 17 h; series mostly up to 62.6 µM
# In short: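 A PPARd-bla HEK293H line with beta-lactamase under an Upstream Activator Sequence is treated with compounds at 37 C. Substrate loading for 2 h at room temperature precedes the fluorescence measurement.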
row,SMILES,Potency
1,Clc1ccc(C(c2ccccc2Cl)C(Cl)(Cl)Cl)cc1 (stereo not given),inactive
2,C[C@]12CC[C@@H]3c4ccc(OC(=O)N(CCCl)CCCl)cc4CC[C@H]3[C@@H]1CC[C@@H]2O,inactive
3,CN(C)C1CSSSC1,inactive
4,CC(C)[C@H](C(=O)O[C@H](C#N)c1cccc(Oc2ccccc2)c1)c1ccc(Cl)cc1,inactive
5,CC(Cc1ccc(C(C)(C)C)cc1)CN1C[C@@H](C)O[C@@H](C)C1 (stereo not given in full),inactive
6,c1ccc(Nc2ccc3ccccc3c2)cc1,inactive
7,COc1cccc2c1C(=O)c1c(O)c3c(c(O)c1C2=O)C[C@@](O)(C(=O)CO)CC3OC1CC(N2CCOC(OC)C2)C(O)C(C)O1 (stereo not given in full),inactive
8,CC1(C)[C@H](C(=O)O[C@H](C#N)c2cccc(Oc3ccccc3)c2)[C@@H]1/C=C(\Cl)C(F)(F)F,inactive

# System: not listed separately
# Experiment: qHTS assay to identify small molecule antagonists of the peroxisome proliferator-activated receptor delta (PPARd) signaling pathway - cell viability counter screen (AID 743213); note: nearly all actives have a fitted effect of over 50% in size; note: potency is the fitted concentration of half-maximal effect
# Conditions: PPARd-bla HEK293H viability, CellTiter-Glo luminescence, 17 h; series mostly up to 62 µM
# In short: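 Agonist-stimulated (L165041, 300 nM final) HEK293H PPARd UAS-bla cells are exposed to compounds for 17 h at 37 C, and ATP-based luminescence (CellTiter-Glo) from the same wells reports cytotoxicity.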
row,SMILES,Potency
1,c1ccc2c(c1)[nH]c1cnccc12,inactive
2,ClC1=C(Cl)C2(Cl)C3C(Cl)C(Cl)CC3C1(Cl)C2(Cl)Cl (stereo not given),49 µM (active)
3,Clc1ccc(C(c2ccccc2Cl)C(Cl)(Cl)Cl)cc1 (stereo not given),inactive
4,[Cd+2].[Cl-].[Cl-],7.83 µM (active) and 1.23 µM (active)
5,CCOC(=O)C1(c2ccccc2)CCN(CCC(C#N)(c2ccccc2)c2ccccc2)CC1,inactive
6,CCC[CH2][Sn]([CH2]CCC)([CH2]CCC)[O]C(=O)c1ccccc1,1.38 µM (active)
7,N#C/C=C/C#N,inactive
8,CC(=O)/C=C/c1ccc2c(c1)OCO2,inactive
9,CSCCCN=C=S,inactive
10,CN(C)C1CSSSC1,inactive
11,CC(C)[C@H](C(=O)O[C@H](C#N)c1cccc(Oc2ccccc2)c1)c1ccc(Cl)cc1,inactive
12,CC(C)[C@H](C(=O)OC(C#N)c1cccc(Oc2ccccc2)c1)c1ccc(OC(F)F)cc1 (stereo not given in full),inactive
13,CC(Cc1ccc(C(C)(C)C)cc1)CN1C[C@@H](C)O[C@@H](C)C1 (stereo not given in full),inactive
14,c1ccc(Nc2ccc3ccccc3c2)cc1,inactive
15,CC(C)(O)c1cnn2c(-c3ccc(F)c(-c4c(F)cccc4C#N)c3)cnc2n1,inactive
16,O=[N+]([O-])c1ccc2ccc3cccc4ccc1c2c34,inactive

# Target: Peroxisome proliferator-activated receptor delta (Homo sapiens) (UniProt Q03181)
# Experiment: qHTS assay to identify small molecule antagonists of the peroxisome proliferator-activated receptor delta (PPARd) signaling pathway (AID 743215; active = well fitted inhibition curve with a large enough effect in the signal ratio in the repeat runs, not every such curve was filed as active; the % refers to the signal ratio; note: potency is the fitted concentration of half-maximal effect)
# Conditions: HEK293H PPARd-UAS-bla, beta-lactamase FRET ratio, antagonist, 17 h; series mostly up to 62 µM
# In short: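 HEK293H UAS-bla, PPARd; agonist L165041 300 nM final with cpd in DMSO; 37 C 17 h; FRET substrate, RT 2 h; fluorescence intensity.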
row,SMILES,Potency
1,Clc1ccc(C(c2ccccc2Cl)C(Cl)(Cl)Cl)cc1 (stereo not given),inactive
2,Oc1c(Cl)c(Cl)cc(Cl)c1Cl,inactive
3,O=C(CCl)C(Cl)Cl,49.4 µM (active)
4,N#C/C=C/C#N,inactive
5,CC(=O)/C=C/c1ccc2c(c1)OCO2,43.9 µM (active)
6,CCCN(CCC)c1c([N+](=O)[O-])cc(S(N)(=O)=O)cc1[N+](=O)[O-],58.6 µM (active)
7,O=C(CCl)Nc1ccccc1,17.4 µM (active)
8,CC(Cc1ccc(C(C)(C)C)cc1)CN1C[C@@H](C)O[C@@H](C)C1 (stereo not given in full),inactive
9,c1ccc(Nc2ccc3ccccc3c2)cc1,inactive
10,O=[N+]([O-])c1ccc2ccc3cccc4ccc1c2c34,inactive

# Target: Bile acid receptor (Homo sapiens) (UniProt Q96RI1)
# Sequence (Q96RI1 whole entry, looked up): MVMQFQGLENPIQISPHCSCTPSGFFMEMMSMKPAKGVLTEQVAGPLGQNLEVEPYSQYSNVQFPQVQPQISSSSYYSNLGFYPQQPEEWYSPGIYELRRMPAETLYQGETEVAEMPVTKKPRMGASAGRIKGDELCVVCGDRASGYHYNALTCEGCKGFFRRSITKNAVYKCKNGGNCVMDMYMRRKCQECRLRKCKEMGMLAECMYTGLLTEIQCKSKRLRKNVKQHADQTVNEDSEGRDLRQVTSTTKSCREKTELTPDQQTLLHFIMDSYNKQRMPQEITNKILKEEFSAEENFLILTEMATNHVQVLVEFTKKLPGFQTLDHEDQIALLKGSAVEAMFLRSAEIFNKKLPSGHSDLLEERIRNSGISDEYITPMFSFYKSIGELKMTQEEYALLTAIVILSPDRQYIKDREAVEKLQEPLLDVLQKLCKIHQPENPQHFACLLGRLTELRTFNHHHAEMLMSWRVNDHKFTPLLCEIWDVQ
# Experiment: qHTS assay to identify small molecule antagonists of the farnesoid-X-receptor (FXR) signaling pathway (AID 743217; active = well fitted inhibition curve with a large enough effect in the signal ratio in the repeat runs, not every such curve was filed as active; the % refers to the signal ratio; note: potency is the fitted concentration of half-maximal effect)
# Conditions: HEK293T FXR-UAS-bla, beta-lactamase ratio, CDCA-stimulated, 16 h; series mostly up to 62.6 µM
# In short: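 GeneBLAzer FXR-UAS-bla HEK 293T, CDCA-stimulated (50 uM final). Compound treatment 16 h, 37 °C. Detection: beta-lactamase cleavage of B/G FRET substrate, fluorescence.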
row,SMILES,Potency
1,CC(=O)C(Cl)(Cl)Cl,inactive
2,C[C@]12CC[C@@H]3c4ccc(OC(=O)N(CCCl)CCCl)cc4CC[C@H]3[C@@H]1CC[C@@H]2O,21.1 µM (active)
3,CCCN(CCC)c1c([N+](=O)[O-])cc(S(N)(=O)=O)cc1[N+](=O)[O-],58.6 µM (active)
4,CC(Cc1ccc(C(C)(C)C)cc1)CN1C[C@@H](C)O[C@@H](C)C1 (stereo not given in full),inactive
5,c1ccc(Nc2ccc3ccccc3c2)cc1,inactive
6,O=[N+]([O-])c1ccc2ccc3cccc4ccc1c2c34,inactive
